Compound activity: PubChem BioAssay, National Center for Advancing Translational Sciences (NCATS)
D2 ag-1 = D2 dopamine receptor (human) agonism. actives 0.53% (n = 340,000). activation, % at 2 µM. P14416. HEK293 T-REx D2 cells, calcium flux agonist mode;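 active = activation over 3 SD above normal in the single-dose calcium agonist read, cut at about 30% in these data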; note: 0% is about no effect
Target sequence (P14416 whole entry, looked up): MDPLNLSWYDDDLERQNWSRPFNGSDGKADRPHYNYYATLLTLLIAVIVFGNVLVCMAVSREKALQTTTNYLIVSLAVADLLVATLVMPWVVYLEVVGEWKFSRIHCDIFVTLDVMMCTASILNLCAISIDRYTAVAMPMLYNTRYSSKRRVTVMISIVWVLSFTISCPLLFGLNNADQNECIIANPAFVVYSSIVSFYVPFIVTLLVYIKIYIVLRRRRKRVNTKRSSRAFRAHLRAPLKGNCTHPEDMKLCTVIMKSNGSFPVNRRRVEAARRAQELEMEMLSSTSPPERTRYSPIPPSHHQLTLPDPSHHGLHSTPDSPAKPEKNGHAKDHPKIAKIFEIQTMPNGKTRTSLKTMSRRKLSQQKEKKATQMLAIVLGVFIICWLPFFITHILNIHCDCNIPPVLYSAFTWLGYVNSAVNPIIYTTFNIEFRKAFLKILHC
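Agonism scored from kinetic calcium signal (1 read/sec, 180 s) following compound pin transfer, after a 10 s baseline. Cells: HEK293 Trex line expressing inducible D2 receptor coupled to calcium, dye-loaded after overnight culture at 30 C.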
D2 PAM-1 = human D2 receptor positive allosteric modulation; P14416; potentiation, % (concentration not given with the values); actives 0.23% (n = 360,000); DiscoveRx D2 beta-arrestin cells, luminescence, 90 min; 100% = 57 uM dopamine signal; AID 624464; in the data active = potentiation above about 50%
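D2 cells co-treated with compound plus 50 nM dopamine (EC20) for 90 min at 37 deg C to detect potentiation. Beta-arrestin recruitment was read as enzyme-fragment luminescence after 1 h at ambient temperature. Full response was set by 57 uM dopamine.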
D2 ag-2 = human D2 receptor agonism in beta-arrestin assay; actives 0.084% (n = 360,000); AID 624465; DiscoveRx PathHunter D2 beta-arrestin, luminescence, 90 min; 100% = 57 uM dopamine signal; activation, % (concentration not given with the values); P14416; in the data active = activation above about 40%
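DiscoveRx PathHunter D2 beta-arrestin cells (2,100/well) attached overnight, then compound-stimulated 90 min at 37 C in HBSS/10 mM HEPES/0.1% Tween-20 buffer; beta-galactosidase complementation read by luminescence after 1 h at ambient temperature. Dopamine 57 uM final (EC100) as control.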
D2 antag = D2 dopamine receptor (human) antagonism; P14416; HEK293 TREx D2 cells, calcium flux, dopamine EC80; inhibition, % at 10 µM; actives 2% (n = 340,000); AID 485344; in the data active = inhibition above about 30%; inactive = below that, where a call was filed; note: 0% is about no effect
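Inhibition of EC80 dopamine-driven calcium flux, recorded kinetically, defines activity here; cells are a tetracycline-induced HEK293 T-REx line expressing force-coupled D2.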
D2 PAM-2 = positive allosteric modulators of human D2 dopamine receptor | P14416 | HEK293 T-REx D2, calcium flux, EC20 dopamine potentiation | potentiation, % at 10 µM | actives 0.34% (n = 340,000) | AID 485347;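 active = potentiation over 3 SD above the plate norm, cut at about 30% in these data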; note: 0% is about no effect
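Tetracycline-induced HEK293 T-REx cells force-coupled to calcium signalling expressed D2; compounds were pin-added after a 10 s baseline, read kinetically 180 s, then an EC20 dopamine challenge followed with a further 180 s calcium read.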
* hit, by the source's call; / = not tested or not shown. Compounds with a hit are over-represented: about 2.4% of the library has one in this group of screens.

SMILES	D2 ag-1	D2 PAM-1	D2 ag-2	D2 antag	D2 PAM-2
CCCCC(=O)N(Cc1nc2sc(C)c(C)c2c(=O)[nH]1)C1CCCC1	1	-8	-4	1	9
CN(c1ccccc1C(=O)Nc1cccc(Cl)c1Cl)S(C)(=O)=O	0	-11	-2	53*	-8
CCOC(=O)/C(=C/C=C1\Sc2cc(OCC)c(OCC)cc2N1CC)C(C)=O	88*	-7	2	72*	-20
Cc1ccc(Cn2c(C)c3cnn(CC(=O)N4CCN(c5ccc(F)cc5)CC4)c(=O)c3c2C)cc1	1	/	/	/	2
COc1ccccc1C1CCN(Cc2cccc3ccccc23)CC1	-3	-11	0	82*	-34
CC(=O)Nc1ccc(S(=O)(=O)Nc2ccc(F)c([N+](=O)[O-])c2)cc1	2	1	-9	43*	-14
O=C(O)C1=C[C@@H](c2ccc3c(c2)OCO3)C[C@@H](OCc2ccc(CO)cc2)O1	0	-36	1	-8	12
CCOC(=O)N1CCc2c(sc(NCc3cccs3)c2C(=O)Nc2cc(Cl)ccc2OC)C1	1	/	/	/	10
COc1ccc(C(C(=O)NC2CCCC2)N(C(=O)c2ccoc2C)c2ccc(C)cc2)cc1 (centres undefined)	-1	-17	-1	50*	-4
CC(=O)Oc1cccc(N2C(=O)c3cccc4c([N+](=O)[O-])ccc(c34)C2=O)c1	2	107*	41*	4	-2
CN(C)CCN(Cc1ccco1)C(=O)c1cc2c(s1)-c1ccccc1OC2	1	/	/	/	-15
O=C(NC(=O)N1CCN(c2cccc(Cl)c2)CC1)c1ccccc1	-2	-20	1	3	5
Cc1cccc(NC(=O)C(NS(=O)(=O)c2ccc3c(c2)oc(=O)n3C)C(C)C)c1 (centres undefined)	-1	/	/	/	22
CCN(CC)c1sc(S(=O)(=O)c2ccccc2)nc1S(=O)(=O)c1ccc(C)cc1	1	/	/	/	17
C=CCOc1ccccc1CN1CCC(Cc2ccccc2)CC1	-1	-15	-3	31*	-12
O=S(=O)(c1ccc(Br)cc1)N1CCn2cccc2C1c1ccc(Br)cc1 (centres undefined)	1	/	/	/	18
Cc1nn(-c2ccccc2)c2c1C1(C(=O)N(C(C)C)c3ccccc31)C(C#N)=C(N)O2 (centres undefined)	1	60*	11	12	-10
Cc1ccc2cc3c(N)nn(C(=O)c4cccc(F)c4)c3nc2c1	-1	/	/	/	-2
Cc1ccc(S(=O)(=O)N(C)C)cc1NC(=S)NCc1ccco1	0	-43	-4	40*	/
Cc1ccc([N+](=O)[O-])c(OCCN2CCC(Cc3ccccc3)CC2)c1	1	-16	-3	68*	-32
CCN1C(=O)C(CC(=O)Nc2ccc(OC)cc2)N(CCCN2CCN(c3ccc(F)cc3)CC2)C1=S (centres undefined)	-1	7	14	57*	/
Nc1ccc2oc(-c3ccccc3Cl)cc(=O)c2c1O	0	2	4	50*	4
Cc1cc2nc(-c3ccc(OCc4ccc(F)cc4)cc3)cc(C(F)(F)F)n2n1	0	/	/	/	-6
O=C(CSc1nnc(-c2ccco2)n1-c1ccccc1)N1CCN(C(=O)c2ccco2)CC1	2	1	-2	65*	/
O=C(c1cc2ccccc2o1)N1CCN(C/C=C/c2ccccc2)CC1	-2	-36	-3	77*	-33
SMILES	D2 ag-1	D2 PAM-1	D2 ag-2	D2 antag	D2 PAM-2
COc1ccc(CNC(=O)c2cc3ccccn3n2)c(OC)c1	0	/	/	/	10
Cn1c(=O)n(C)c2cc(N3CCCCC3)c(NC(=O)c3ccc(Cl)cc3)cc21	0	/	/	/	2
O=C(O)c1ccc(NC(=O)C2C3CCC(C3)C2C(=O)O)cc1 (centres undefined)	0	4	-2	-8	1
CCOC(=O)CN1C(=O)C(Sc2n[nH]c(-c3cccc(C)c3)n2)CCc2ccccc21 (centres undefined)	-1	-22	0	-13	-22
O=C(Nc1ccc(F)c(Cl)c1)C1CCCN1S(=O)(=O)c1ccc(F)cc1 (centres undefined)	-1	/	/	/	-11
Cc1ccc2oc(C(=O)N(Cc3cccc(F)c3)C3CCS(=O)(=O)C3)c(C)c2c1 (centres undefined)	1	/	/	/	12
COc1ccc(C(CNC(=O)C(CCSC)NC(=O)c2ccccc2Cl)N2CCCCC2)cc1 (centres undefined)	1	-17	-3	41*	-5
